Measured values reported in the OligoGym collection.
Note: reference of the scale not given here.

What follows are sequences tested against CD1E (assay: pooled miR-30 sensor sort-seq; sequence = guide strand). Settings: shRNA.
TATCTGGATAAAACTATGGAAG gave a sensor-assay potency score (higher = more potent) of -1.28.
Sequence TTCCTTAATATCTAGGTAGCGA has a sensor-assay potency score (higher = more potent) of -0.491.
With TAGGTAGCGATTGAGCACTTTA the sensor-assay potency score (higher = more potent) was -0.754.
Work on TTAACCGTGAGTCAACTACAAC yielded a sensor-assay potency score (higher = more potent) of -1.49.
With TGTTCTTATTTGAACTCTGTTT the sensor-assay potency score (higher = more potent) was -0.835.
TAAGTTTTTCAGCTCCTGCTTG gave a sensor-assay potency score (higher = more potent) of -0.417.
Sequence AATATCTGGATCTCGAAGGGGT has a sensor-assay potency score (higher = more potent) of 0.0216.
Work on TATAACTGGAACAGTGACTGTA yielded a sensor-assay potency score (higher = more potent) of 0.739.
For TTTTGATCCACGATACTTGTGC, the sensor-assay potency score (higher = more potent) was 0.208.
Sequence TTTTTCAGCTCCTGCTTGCTGA has a sensor-assay potency score (higher = more potent) of -0.242.
TTCCACTTCTTCAATACTCTGT showed a sensor-assay potency score (higher = more potent) of 0.573.
In the case of TCTACAGCCAGCTAATATCTGG, the sensor-assay potency score (higher = more potent) is reported as -0.694.
Sequence TAGGATTGTAGAGCCTGGGGAG has a sensor-assay potency score (higher = more potent) of -0.471.
Work on TATTTCCTTAATATCTAGGTAG yielded a sensor-assay potency score (higher = more potent) of -0.111.
Sequence TAGACTGCTGTGTTTCACCCGA has a sensor-assay potency score (higher = more potent) of -0.381.
Sequence ATATCCACCATGTCTCGTCAGC has a sensor-assay potency score (higher = more potent) of -0.905.
In the case of TGTCTCGTCAGCATTAGGCAGG, the sensor-assay potency score (higher = more potent) is reported as -0.59.
With TATTTAAGAAGATTTGTGGGGC the sensor-assay potency score (higher = more potent) was 0.193.
TAATATCTGGATCTCGAAGGGG was tested, and the sensor-assay potency score (higher = more potent) was -0.509.
ATAACTGGAACAGTGACTGTAA showed a sensor-assay potency score (higher = more potent) of 0.29.
For AACTACAACCAATATGACCAGG, the sensor-assay potency score (higher = more potent) was -0.902.

Each sequence was assayed against CD27 in the same assay as above. Settings: shRNA.
In the case of ATCTATATTTCCTTCGTTGATG, the sensor-assay potency score (higher = more potent) is reported as -1.32.
In the case of TGGAAGAGGATCACACTCGGTG, the sensor-assay potency score (higher = more potent) is reported as -0.658.
Work on TTGATCTATATTTCCTTCGTTG yielded a sensor-assay potency score (higher = more potent) of -0.282.
TTGGAAGAGGATCACACTCGGT was tested, and the sensor-assay potency score (higher = more potent) was -0.746.
With TGCAAGGATCACACTGAGCAGC the sensor-assay potency score (higher = more potent) was -1.06.
Work on TGTAACGACAAGGCTCTGCAGG yielded a sensor-assay potency score (higher = more potent) of -0.28.
With TGAAAACAAGGAACATTCCAGA the sensor-assay potency score (higher = more potent) was -0.449.
For TAAAATCGGAGCTGCACAGGGA, the sensor-assay potency score (higher = more potent) was 0.114.
Work on TATATTTCCTTCGTTGATGGAG yielded a sensor-assay potency score (higher = more potent) of -0.211.
Sequence TTTCGCAGCAGGAAGTGTGTTT has a sensor-assay potency score (higher = more potent) of 0.0361.
Sequence TTTGTTTGATCTATATTTCCTT has a sensor-assay potency score (higher = more potent) of 0.303.
TCACACTCGGTGCACTCCTTGT gave a sensor-assay potency score (higher = more potent) of -1.13.
In the case of TCTGGCAGCACAGCTTTCCCTG, the sensor-assay potency score (higher = more potent) is reported as -1.15.
Sequence TTTCCTTCGTTGATGGAGGAAC has a sensor-assay potency score (higher = more potent) of -0.814.
TCTATGCTGGTCACAGTCCTTC was tested, and the sensor-assay potency score (higher = more potent) was -0.827.
Work on AAAACAAGGAACATTCCAGAGA yielded a sensor-assay potency score (higher = more potent) of -0.821.
Work on TAGCATGTGGGTCTTTCGCAGC yielded a sensor-assay potency score (higher = more potent) of -0.998.
With TTCTATGCTGGTCACAGTCCTT the sensor-assay potency score (higher = more potent) was -1.06.
